Results filed as inconclusive are left out. Unmarked numbers belong to inactive results. The source made the active and inactive calls. Calls come from the whole dose curve; as a rule, active = well fitted inhibition curve with a large enough effect; inconclusive = small, poorly fitted or top-dose-only effect; inactive = no such curve, though single readings can be large or run the other way.
Note: nearly all actives have a fitted effect of over 80% in size.
Potency is the fitted concentration of half-maximal effect.
Throughout, for activity change, negative = inhibition: 0% is about no effect.

Sequence of N-terminal Xaa-Pro-Lys N-methyltransferase 1 (Homo sapiens) (Q9BV86 whole entry, looked up): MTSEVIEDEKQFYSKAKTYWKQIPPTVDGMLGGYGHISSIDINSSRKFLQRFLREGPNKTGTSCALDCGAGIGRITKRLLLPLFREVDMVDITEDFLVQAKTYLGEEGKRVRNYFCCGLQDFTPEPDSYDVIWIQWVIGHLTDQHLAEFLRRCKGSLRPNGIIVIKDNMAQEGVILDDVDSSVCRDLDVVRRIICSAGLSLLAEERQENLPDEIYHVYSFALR

For this experiment, the target named is N-terminal Xaa-Pro-Lys N-methyltransferase 1 (Homo sapiens) (UniProt Q9BV86). In words: qHTS Assay for Inhibitors of N-terminal methyltransferase 1 (NTMT1): ThioGlo3 Assay Confirmatory Screen, Round 1. Particulars: NTMT1 SAHH-coupled ThioGlo3 fluorescence, 30 min; series mostly up to 56.8 µM; activity change, negative = inhibition: at the top concentration. An excerpt:
Assay Submitter (PI): Rong Huang Ph.D, Purdue University, West Lafayette, IN 47907 The N-terminal methytransferase 1 is the first methyltransferase that methylates protein alpha-N-amines and plays an important role in regulating cell mitosis, chromatin interactions and DNA repair. It is observed to be over-expressed in various cancer patient tissues like malignant melanoma and colorectal cancer tissues. Knockdown of NTMT1 in cancer cells causes cell mitotic defects and enhances sensitivity to DNA damaging chemotherapeutics. […] These critical cellular processes in which NTMT1 is implicated, coupled with emerging links to cellular dysfunction, strengthen the inference that NTMT1 is a compelling novel anticancer target. Progress have been made in understanding the molecular properties of NTMT1 and the biological consequences of protein alpha-N-terminal methylation, but there are no specific small molecule probes available for NTMT1 to fully characterize its MTase activity. To address this unmet need, a panel of assay is created and established to enable quantitative high-throughput screening (qHTS) for novel, potent, and selective small molecule NTMT1 inhibitors. Two orthogonal qHTS that use different reagents (ThioGlo vs. MTaseGlo) are developed for primary robotic screening against the NCATS chemical library of more than 400,000 small molecules. Identified inhibitors are reacquired, validated, and further characterized. […] Early Translation Branch (ETB) National Center for Advancing Translational Sciences (NCATS) National Institute of Health (NIH)
Materials: NTMT1 enzyme, substrate SPKRIA, control peptide RCC1-6 is provided by the Huang laboratory. ThioGlo3 Assay: In brief, 125nM NTMT1 enzyme was dispensed into a 1536-well assay plate with Aurora Discovery BioRAPTR Flying Reagent Dispenser (FRD, Beckton-Dickenson). Compounds (at various concentration) or 1uM RCC1-6 (SPKRIA) control were transferred to the assay plate using the Kalypsys 1536-pintool apparatus. After 1 min of room temperature incubation, 1uL of substrate (100uM SAM, 10uM SAHH, 15uM ThioGlo3) was added to the wells bringing the final assay volume to 4uL. Initial (background) fluorescence readout (EX: 340nm, EM: 450nm) was then detected using the PerkinElmer ViewLux microplate imager and a final fluorescence readout was taken after 30 min of room temperature incubation. The data was normalized to the background fluorescence.
Consider `Nc1ncnc2c1ncn2C1O[C@H](COP(=O)(O)O)[C@@H](O)[C@H]1O` (stereo not given in full), for which the “activity change, negative = inhibition” value is -14.8%.

As for `COc1cc2c(NC3CCN(C)CC3)nc(N3CCCN(C)CC3)nc2cc1OCC1CCNCC1`, the Potency is 24.1 µM (active). The same measure, in the same setting: the same measure for `COc1cc2c(NC3CCN(C)CC3)nc(N3CCCN(C)CC3)nc2cc1OCCCCN`: 21.5 µM (active). Turning to `COc1cc2c(NC3CCN(C)CC3)nc(N3CCCCC3)nc2cc1OCCCN(C)C`, the “activity change, negative = inhibition” value was 1400%. For `COc1cc2c(NC3CCN(C)CC3)nc(N3CCCN(C)CC3)nc2cc1OCCN(C)C`, the Potency is 21.5 µM (active). Consider `COc1cc2nc(NCCN(C)C)nc(NC3CC3)c2cc1OC`, for which the Potency was 27.1 µM (active). With `Nc1nc2c(ncn2[C@@H]2O[C@H](CO)[C@@H](O)[C@@H]2O)c(=O)[nH]1`, the “activity change, negative = inhibition” value was 3.06%.

For `COc1cc2c(NC3CCN(C)CC3)nc(N3CCCN(C)CC3)nc2cc1OCCCCCCN(C)C`, the Potency was 24.1 µM (active). On the same count and under the same terms, the same measure for `COc1cc2nc(N3CCN(C)CC3)nc(NC3CC3)c2cc1OC`: 27.1 µM (active). Regarding `CC(C)(COP(=O)(O)OP(=O)(O)OC[C@H]1O[C@@H](n2cnc3c(N)ncnc32)[C@H](O)[C@@H]1OP(=O)(O)O)[C@H](O)C(=O)NCCC(=O)NCCS`, the “activity change, negative = inhibition” value is 49.5%. With `CNC(=O)[C@H]1O[C@@H](n2cnc3c(NCc4ccc(N)cc4)ncnc32)[C@H](O)[C@@H]1O`, the “activity change, negative = inhibition” value is 1.41%. Still for that read-out and setting: next, `O=c1[nH]cnc2c1ncn2C1O[C@H](CO)[C@@H](O)[C@H]1O` (stereo not given in full): 19.8%. For `COc1cc2c(NC3CCN(C)CC3)nc(N3CCCN(C)CC3)nc2cc1OCCCCN(C)C`, the Potency was 24.1 µM (active). As to `CCN(c1cc(C#CCN2CCOCC2)cc(C(=O)NCc2c(C)cc(C)[nH]c2=O)c1C)C1CCC(N(C)CCOC)CC1` (stereo not given), the “activity change, negative = inhibition” value was 1.3%. With `COc1cc2c(NC3CCN(C)CC3)nc(N3CCCN(C)CC3)nc2cc1OCCCN1CCOCC1`, the Potency was 24.1 µM (active). For `Nc1ncnc2c1ncn2[C@@H]1O[C@H](C(=O)NC2CC2)[C@@H](O)[C@H]1O`, the “activity change, negative = inhibition” value is 2.31%. With `Nc1ccnc2c1ncn2[C@@H]1O[C@H](CO)[C@@H](O)[C@H]1O`, the Potency was 2.71 µM (active). In the case of `CNc1ncnc2c1ncn2[C@H]1C[C@H](O)[C@@H](CO)O1`, the “activity change, negative = inhibition” value was -0.37%.

Regarding `COc1cc2c(NC3CCN(C)CC3)nc(N3CCCN(C)CC3)nc2cc1OCCCN1CCCC1`, the Potency is 27.1 µM (active). Same read-out and setting: next, `COc1cc2c(NC3CCN(C)CC3)nc(N3CCCN(C)CC3)nc2cc1OCCOCCN(C)C`: 24.1 µM (active).

Turning to `CC(C)N(C[C@H]1O[C@@H](n2cnc3c(N)ncnc32)[C@H](O)[C@@H]1O)C1CC(CCc2nc3ccc(C(C)(C)C)cc3[nH]2)C1` (stereo not given in full), the “activity change, negative = inhibition” value is -13.7%. For the molecule `COc1cc2nc(N3CCN(C)CC3)nc(NC3CCN(Cc4ccccc4)CC3)c2cc1OC`, the Potency is 24.1 µM (active). Still for that read-out and setting: next, `Nc1ncnc2c1ncn2[C@@H]1O[C@H](CO)[C@@H](O)[C@H]1O`: 1.08 µM (active). Regarding `Nc1ncnc2c1ncn2[C@@H]1O[C@H](CSCC[C@H](N)C(=O)O)[C@@H](O)[C@H]1O`, the “activity change, negative = inhibition” value is 1830%.

For `COc1cc2nc(N3CC[C@H](N(C)C)C3)nc(NC3CC3)c2cc1OC`, the “activity change, negative = inhibition” value was 15.8%.

As for `COc1cc2nc(N3CCOCC3)nc(NC3CCN(Cc4ccccc4)CC3)c2cc1OC`, the Potency is 27.1 µM (active).

In the case of `COc1cc2c(NC3CCN(C(C)C)CC3)nc(N3CCCCC3)nc2cc1OCCCN1CCCCC1`, the Potency was 21.5 µM (active). Still for that read-out and setting: next, `CCN1CCCN(c2nc(NC3CCN(C(C)C)CC3)c3cc(OC)c(OCCCN4CCCCC4)cc3n2)CC1`: 24.1 µM (active).

With `C=C1OC(CO)(n2cnc3c(N)ncnc32)C(O)C1O` (stereo not given), the “activity change, negative = inhibition” value is -17.8%. Consider `COc1cc2nc(N3CCCN(C)CC3)nc(NC3CCN(C)C3)c2cc1OC` (stereo not given), for which the Potency was 24.1 µM (active). As for `CNc1nc2c(N)ncnc2n1[C@@H]1O[C@@H]2COP(=O)(O)O[C@H]2[C@H]1O`, the “activity change, negative = inhibition” value is -22.3%.

As for `COc1cc2c(NC3CCN(C(C)C)CC3)nc(N3CCCN(C)CC3)nc2cc1OCCOCCN1CCCC1`, the Potency was 27.1 µM (active). Still for that read-out and setting: next, `COc1cc2nc(N3CCN(C(C)=O)CC3)nc(NC3CC3)c2cc1OC`: 21.5 µM (active).

`CCN1CCN(c2nc(NC3CC3)c3cc(OC)c(OC)cc3n2)CC1`: the Potency is 24.1 µM (active). Same read-out and setting: the same measure for `Cc1ccccc1CNc1ncnc2c1ncn2[C@@H]1O[C@H](CO)[C@@H](O)[C@H]1O`: 27.1 µM (active).

`Nc1ncnc2c1[nH]c(=S)n2C1OC(CO)C(O)C1O` (stereo not given): the Potency was 17.1 µM (active). Same read-out and setting: the same measure for `COc1cc2c(NC3CCN(CC4CCCCC4)CC3)nc(N3CCCCCC3)nc2cc1OCCOCCN(C)C`: 27.1 µM (active). For `CNC(=O)[C@H]1O[C@@H](n2cnc3c(N)ncnc32)[C@H](O)[C@@H]1O`, the “activity change, negative = inhibition” value is 8.67%. In the case of `COc1cc2nc(N3CCOCC3)nc(NC3CCN(C)CC3)c2cc1OC`, the Potency is 24.1 µM (active). Same read-out and setting: the same measure for `COc1cc2c(NC3CCN(CC4CCCCC4)CC3)nc(N3CCCN(C(C)C)CC3)nc2cc1OCCCN1CCCCC1`: 24.1 µM (active).

(Values after PubChem BioAssay AID1347142 (National Center for Advancing Translational Sciences (NCATS), 2019).)
